According to ChEMBL document CHEMBL1961873, “Compounds: GSK PKIS; Assays: Nanosyn kinase panel” (2012):

Key:
[1] = target: Ribosomal protein S6 kinase alpha-6 (Homo sapiens) (UniProt Q9UK32); conditions: at 1 µM;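 further: each value is a mean inhibition of RSK4 from a GSK PKIS panel screen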
[2] = target: T1, Serine/threonine-protein kinase Sgk1 (Homo sapiens) (UniProt O00141); conditions: at 0.1 µM
T1 sequence (whole entry): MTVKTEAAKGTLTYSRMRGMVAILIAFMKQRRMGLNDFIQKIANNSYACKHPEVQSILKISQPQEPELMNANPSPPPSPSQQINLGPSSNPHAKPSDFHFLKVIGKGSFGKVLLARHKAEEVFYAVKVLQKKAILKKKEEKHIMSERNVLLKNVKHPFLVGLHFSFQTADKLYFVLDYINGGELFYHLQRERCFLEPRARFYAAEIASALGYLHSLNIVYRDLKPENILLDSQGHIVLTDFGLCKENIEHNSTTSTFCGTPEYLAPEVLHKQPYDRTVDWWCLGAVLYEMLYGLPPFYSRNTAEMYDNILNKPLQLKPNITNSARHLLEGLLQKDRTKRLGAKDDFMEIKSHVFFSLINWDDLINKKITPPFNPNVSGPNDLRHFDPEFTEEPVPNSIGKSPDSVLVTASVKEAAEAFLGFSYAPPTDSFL

[3] = target: T1, Serine/threonine-protein kinase Sgk1 (Homo sapiens); conditions: at 1 µM
[4] = target: T2, Serine/threonine-protein kinase Sgk2 (Homo sapiens) (UniProt Q9HBY8); conditions: at 0.1 µM
T2 sequence (whole entry): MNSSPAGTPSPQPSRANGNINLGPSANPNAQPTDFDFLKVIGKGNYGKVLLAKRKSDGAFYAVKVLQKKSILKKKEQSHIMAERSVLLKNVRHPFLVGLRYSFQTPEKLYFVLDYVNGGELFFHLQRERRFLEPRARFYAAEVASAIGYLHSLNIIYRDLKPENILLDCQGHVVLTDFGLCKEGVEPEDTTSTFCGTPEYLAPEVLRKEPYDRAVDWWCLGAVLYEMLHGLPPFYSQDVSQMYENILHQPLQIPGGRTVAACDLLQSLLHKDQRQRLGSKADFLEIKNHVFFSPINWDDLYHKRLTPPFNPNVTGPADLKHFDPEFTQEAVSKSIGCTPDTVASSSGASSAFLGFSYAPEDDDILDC

[5] = target: T2, Serine/threonine-protein kinase Sgk2 (Homo sapiens); conditions: at 1 µM
[6] = target: T3, Serine/threonine-protein kinase Sgk3 (Homo sapiens) (UniProt Q96BR1); conditions: at 0.1 µM
T3 sequence (whole entry): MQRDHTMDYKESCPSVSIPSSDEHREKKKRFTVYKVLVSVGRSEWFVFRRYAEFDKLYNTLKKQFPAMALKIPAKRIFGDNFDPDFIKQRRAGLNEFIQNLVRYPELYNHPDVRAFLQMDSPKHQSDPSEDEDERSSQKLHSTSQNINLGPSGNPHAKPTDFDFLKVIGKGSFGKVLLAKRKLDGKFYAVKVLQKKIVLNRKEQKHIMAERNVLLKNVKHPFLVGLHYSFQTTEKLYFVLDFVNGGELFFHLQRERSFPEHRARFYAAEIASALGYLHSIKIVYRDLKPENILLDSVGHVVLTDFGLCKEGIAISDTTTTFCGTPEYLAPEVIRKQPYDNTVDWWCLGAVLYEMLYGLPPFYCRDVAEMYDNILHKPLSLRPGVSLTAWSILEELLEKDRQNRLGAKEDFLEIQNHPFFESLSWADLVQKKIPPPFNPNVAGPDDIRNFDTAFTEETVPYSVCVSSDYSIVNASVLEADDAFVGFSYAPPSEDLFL

[7] = target: T3, Serine/threonine-protein kinase Sgk3 (Homo sapiens); conditions: at 1 µM
[8] = target: 5'-AMP-activated protein kinase catalytic subunit alpha-1 (Homo sapiens) (UniProt Q13131); conditions: at 0.1 µM
[9] = target: 5'-AMP-activated protein kinase catalytic subunit alpha-1 (Homo sapiens) (UniProt Q13131); conditions: at 1 µM
[10] = target: 5'-AMP-activated protein kinase catalytic subunit alpha-2 (Homo sapiens) (UniProt P54646); conditions: at 0.1 µM
[11] = target: 5'-AMP-activated protein kinase catalytic subunit alpha-2 (Homo sapiens) (UniProt P54646); conditions: at 1 µM
[12] = target: T4, NUAK family SNF1-like kinase 1 (Homo sapiens) (UniProt O60285); conditions: at 0.1 µM
T4 sequence (whole entry): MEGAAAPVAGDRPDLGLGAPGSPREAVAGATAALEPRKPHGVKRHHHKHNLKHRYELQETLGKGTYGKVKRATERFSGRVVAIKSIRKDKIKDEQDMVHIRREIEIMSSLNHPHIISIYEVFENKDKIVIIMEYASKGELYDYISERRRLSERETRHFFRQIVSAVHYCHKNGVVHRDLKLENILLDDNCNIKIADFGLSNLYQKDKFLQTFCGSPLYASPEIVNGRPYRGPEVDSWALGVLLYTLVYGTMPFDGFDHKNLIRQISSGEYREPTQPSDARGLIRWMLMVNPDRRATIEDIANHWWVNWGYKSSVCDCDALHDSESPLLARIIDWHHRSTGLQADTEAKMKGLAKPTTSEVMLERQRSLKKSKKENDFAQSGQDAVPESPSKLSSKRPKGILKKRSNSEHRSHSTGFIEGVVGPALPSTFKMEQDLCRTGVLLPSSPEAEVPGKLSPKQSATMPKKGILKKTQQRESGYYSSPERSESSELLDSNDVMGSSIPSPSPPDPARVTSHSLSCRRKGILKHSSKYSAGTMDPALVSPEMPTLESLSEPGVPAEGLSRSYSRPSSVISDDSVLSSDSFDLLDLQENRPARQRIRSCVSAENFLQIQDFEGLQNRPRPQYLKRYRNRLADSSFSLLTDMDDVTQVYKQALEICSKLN

[13] = target: T4, NUAK family SNF1-like kinase 1 (Homo sapiens); conditions: at 1 µM
[14] = target: T5, Serine/threonine-protein kinase BRSK1 (Homo sapiens) (UniProt Q8TDC3); conditions: at 0.1 µM
T5 sequence (whole entry): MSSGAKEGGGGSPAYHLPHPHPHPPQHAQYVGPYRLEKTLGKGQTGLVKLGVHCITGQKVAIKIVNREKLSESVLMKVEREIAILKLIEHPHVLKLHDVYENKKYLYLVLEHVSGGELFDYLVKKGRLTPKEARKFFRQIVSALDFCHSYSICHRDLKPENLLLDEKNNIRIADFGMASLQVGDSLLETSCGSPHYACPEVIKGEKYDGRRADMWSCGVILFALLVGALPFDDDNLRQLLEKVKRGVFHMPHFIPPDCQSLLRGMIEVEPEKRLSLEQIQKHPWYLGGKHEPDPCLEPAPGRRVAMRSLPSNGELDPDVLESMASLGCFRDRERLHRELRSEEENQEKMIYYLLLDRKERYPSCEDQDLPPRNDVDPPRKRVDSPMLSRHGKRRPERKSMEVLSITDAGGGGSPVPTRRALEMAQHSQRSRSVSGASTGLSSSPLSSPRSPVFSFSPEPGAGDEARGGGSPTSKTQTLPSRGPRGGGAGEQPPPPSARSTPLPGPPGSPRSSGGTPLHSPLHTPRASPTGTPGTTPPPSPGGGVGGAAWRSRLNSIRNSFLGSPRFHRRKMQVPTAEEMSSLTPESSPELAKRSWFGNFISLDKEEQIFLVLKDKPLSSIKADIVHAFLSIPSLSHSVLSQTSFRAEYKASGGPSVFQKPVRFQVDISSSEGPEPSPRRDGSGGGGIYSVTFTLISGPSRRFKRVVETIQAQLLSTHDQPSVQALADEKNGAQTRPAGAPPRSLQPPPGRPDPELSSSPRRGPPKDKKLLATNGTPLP

[15] = target: T5, Serine/threonine-protein kinase BRSK1 (Homo sapiens); conditions: at 1 µM
[16] = target: T6, Serine/threonine-protein kinase BRSK2 (Homo sapiens) (UniProt Q8IWQ3); conditions: at 0.1 µM
T6 sequence (whole entry): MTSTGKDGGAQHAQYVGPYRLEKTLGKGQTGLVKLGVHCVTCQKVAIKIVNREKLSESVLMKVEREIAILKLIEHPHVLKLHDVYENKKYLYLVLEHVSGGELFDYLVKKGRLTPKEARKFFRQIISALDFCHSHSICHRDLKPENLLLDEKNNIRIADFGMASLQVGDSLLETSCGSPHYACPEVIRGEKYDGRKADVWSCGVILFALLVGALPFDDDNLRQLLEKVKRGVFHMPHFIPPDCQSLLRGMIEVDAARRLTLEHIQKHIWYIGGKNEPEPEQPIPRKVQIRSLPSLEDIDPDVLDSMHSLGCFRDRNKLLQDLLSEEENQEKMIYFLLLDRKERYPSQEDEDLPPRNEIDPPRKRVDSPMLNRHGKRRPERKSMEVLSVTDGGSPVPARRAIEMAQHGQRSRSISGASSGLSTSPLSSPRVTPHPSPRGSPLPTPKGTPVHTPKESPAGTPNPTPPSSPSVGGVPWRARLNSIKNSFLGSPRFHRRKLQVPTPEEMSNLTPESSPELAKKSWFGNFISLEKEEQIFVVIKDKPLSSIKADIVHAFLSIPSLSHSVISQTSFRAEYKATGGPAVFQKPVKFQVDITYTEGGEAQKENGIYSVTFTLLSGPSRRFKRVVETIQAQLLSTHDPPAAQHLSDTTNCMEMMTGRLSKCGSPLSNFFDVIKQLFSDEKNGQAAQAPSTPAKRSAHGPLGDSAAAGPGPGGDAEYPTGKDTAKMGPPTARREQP

[17] = target: T6, Serine/threonine-protein kinase BRSK2 (Homo sapiens); conditions: at 1 µM
[18] = target: Calcium/calmodulin-dependent protein kinase type 1D (Homo sapiens) (UniProt Q8IU85); conditions: at 0.1 µM
[19] = target: Calcium/calmodulin-dependent protein kinase type 1D (Homo sapiens) (UniProt Q8IU85); conditions: at 1 µM
[20] = target: Calcium/calmodulin-dependent protein kinase type II subunit alpha (Homo sapiens) (UniProt Q9UQM7); conditions: at 0.1 µM;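 further: reported values are averages (mean inhibition of CAMK2A)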
Calcium/calmodulin-dependent protein kinase type II subunit alpha (Homo sapiens), sequence (Q9UQM7 whole entry): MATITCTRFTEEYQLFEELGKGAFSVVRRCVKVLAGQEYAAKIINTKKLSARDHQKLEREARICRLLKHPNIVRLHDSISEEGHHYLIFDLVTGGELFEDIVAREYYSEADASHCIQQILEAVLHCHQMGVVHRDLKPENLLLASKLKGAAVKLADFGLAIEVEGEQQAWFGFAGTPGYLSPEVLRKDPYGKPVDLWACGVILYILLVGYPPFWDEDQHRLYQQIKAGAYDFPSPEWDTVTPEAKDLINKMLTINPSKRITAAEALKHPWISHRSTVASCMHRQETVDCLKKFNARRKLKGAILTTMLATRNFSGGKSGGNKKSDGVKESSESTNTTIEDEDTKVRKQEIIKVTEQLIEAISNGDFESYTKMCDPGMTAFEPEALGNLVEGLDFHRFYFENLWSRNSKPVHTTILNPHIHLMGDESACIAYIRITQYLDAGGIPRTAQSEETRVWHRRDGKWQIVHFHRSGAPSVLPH

5'-AMP-activated protein kinase catalytic subunit alpha-1 (Homo sapiens), sequence (Q13131 whole entry, looked up): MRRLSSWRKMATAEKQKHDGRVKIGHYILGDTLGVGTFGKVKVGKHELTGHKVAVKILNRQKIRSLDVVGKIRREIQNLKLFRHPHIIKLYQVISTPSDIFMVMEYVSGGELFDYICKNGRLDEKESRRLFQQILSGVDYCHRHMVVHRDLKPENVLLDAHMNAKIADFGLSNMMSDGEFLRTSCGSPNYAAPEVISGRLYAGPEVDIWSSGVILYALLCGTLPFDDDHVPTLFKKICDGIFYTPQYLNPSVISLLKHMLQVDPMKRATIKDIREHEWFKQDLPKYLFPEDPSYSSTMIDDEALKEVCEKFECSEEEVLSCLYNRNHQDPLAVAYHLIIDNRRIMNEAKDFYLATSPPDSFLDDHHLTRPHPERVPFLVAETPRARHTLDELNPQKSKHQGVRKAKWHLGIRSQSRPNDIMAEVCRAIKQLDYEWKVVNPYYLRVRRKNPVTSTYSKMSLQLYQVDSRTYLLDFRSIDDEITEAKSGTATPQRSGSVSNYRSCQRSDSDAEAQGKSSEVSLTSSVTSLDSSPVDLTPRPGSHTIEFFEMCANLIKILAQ
Ribosomal protein S6 kinase alpha-6 (Homo sapiens), sequence (Q9UK32 whole entry): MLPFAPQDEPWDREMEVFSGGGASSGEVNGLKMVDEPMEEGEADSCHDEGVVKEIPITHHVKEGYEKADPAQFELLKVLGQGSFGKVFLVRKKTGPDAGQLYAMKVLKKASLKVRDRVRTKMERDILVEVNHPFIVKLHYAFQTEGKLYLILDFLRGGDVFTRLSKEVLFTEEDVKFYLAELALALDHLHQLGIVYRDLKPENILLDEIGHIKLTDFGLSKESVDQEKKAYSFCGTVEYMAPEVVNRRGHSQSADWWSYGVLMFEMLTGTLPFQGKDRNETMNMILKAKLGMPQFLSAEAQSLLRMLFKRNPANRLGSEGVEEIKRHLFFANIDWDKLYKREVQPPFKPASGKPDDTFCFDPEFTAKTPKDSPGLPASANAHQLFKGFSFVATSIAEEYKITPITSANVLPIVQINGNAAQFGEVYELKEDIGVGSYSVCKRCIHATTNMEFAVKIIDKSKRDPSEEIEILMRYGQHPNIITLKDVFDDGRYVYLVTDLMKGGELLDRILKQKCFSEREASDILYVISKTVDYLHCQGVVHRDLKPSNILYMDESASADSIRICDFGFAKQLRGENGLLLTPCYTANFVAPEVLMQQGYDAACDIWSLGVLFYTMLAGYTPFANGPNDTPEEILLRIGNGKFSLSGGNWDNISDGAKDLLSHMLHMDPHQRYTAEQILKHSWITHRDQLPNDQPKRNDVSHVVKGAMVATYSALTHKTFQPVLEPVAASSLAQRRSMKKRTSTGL
5'-AMP-activated protein kinase catalytic subunit alpha-2 (Homo sapiens), sequence (P54646 whole entry, looked up): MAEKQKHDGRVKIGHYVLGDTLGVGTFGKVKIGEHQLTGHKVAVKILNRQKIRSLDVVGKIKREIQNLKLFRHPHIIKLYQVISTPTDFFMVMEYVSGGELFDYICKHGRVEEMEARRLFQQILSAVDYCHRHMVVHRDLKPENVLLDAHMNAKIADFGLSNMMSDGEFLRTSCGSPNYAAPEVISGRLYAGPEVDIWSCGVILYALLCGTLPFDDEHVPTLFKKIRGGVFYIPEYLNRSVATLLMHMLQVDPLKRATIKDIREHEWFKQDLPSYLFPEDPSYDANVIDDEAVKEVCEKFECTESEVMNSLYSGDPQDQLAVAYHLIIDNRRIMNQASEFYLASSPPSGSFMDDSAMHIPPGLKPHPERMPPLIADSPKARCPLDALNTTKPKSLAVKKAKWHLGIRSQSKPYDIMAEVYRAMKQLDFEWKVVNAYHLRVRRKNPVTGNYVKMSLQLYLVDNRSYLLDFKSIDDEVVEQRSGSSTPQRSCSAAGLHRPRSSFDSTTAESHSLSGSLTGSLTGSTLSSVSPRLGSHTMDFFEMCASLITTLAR
Calcium/calmodulin-dependent protein kinase type 1D (Homo sapiens), sequence (Q8IU85 whole entry, looked up): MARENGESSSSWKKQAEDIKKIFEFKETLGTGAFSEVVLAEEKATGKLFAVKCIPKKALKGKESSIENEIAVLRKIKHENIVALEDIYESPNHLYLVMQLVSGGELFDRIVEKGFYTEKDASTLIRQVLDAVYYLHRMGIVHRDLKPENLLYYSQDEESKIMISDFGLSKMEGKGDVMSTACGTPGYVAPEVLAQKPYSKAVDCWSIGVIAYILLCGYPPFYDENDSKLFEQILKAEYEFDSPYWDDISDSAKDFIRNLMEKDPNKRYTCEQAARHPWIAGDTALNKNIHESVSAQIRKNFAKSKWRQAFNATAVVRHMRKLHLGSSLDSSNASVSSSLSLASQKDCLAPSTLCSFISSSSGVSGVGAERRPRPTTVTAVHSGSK

Structure (SMILES)	inhibition [1]	inhibition [2]	inhibition [3]	inhibition [4]	inhibition [5]	inhibition [6]	inhibition [7]	inhibition [8]	inhibition [9]	inhibition [10]	inhibition [11]	inhibition [12]	inhibition [13]	inhibition [14]	inhibition [15]	inhibition [16]	inhibition [17]	inhibition [18]	inhibition [19]	inhibition [20]
NS(=O)(=O)c1ccc(N/N=C2\C(=O)Nc3ccc(-c4cnco4)cc32)cc1	5.02%	1.68%	10.2%	1.11%	3.35%	1.34%	5.76%	3.38%	15.9%	5.38%	11.8%	5.26%	35.2%	2.76%	14.5%	3.56%	23.8%	-0.53%	2.62%	0.21%
C#Cc1cccc(Nc2ncnc3ccc(OCCCCNCCS(C)(=O)=O)cc23)c1	3.55%	3.74%	5.99%	3.88%	4.33%	3.82%	4.46%	4.2%	6.4%	4.13%	4.43%	4.55%	12.9%	1.77%	7.62%	3.96%	10%	-0.65%	0.48%	3.18%
CCc1ccc(Oc2nccc(-c3c(-c4ccc(F)cc4)ncn3C3CCNCC3)n2)cc1	3.1%	-1.02%	1.21%	-0.69%	1.93%	-0.71%	1.87%	5.5%	8.69%	5.08%	7.27%	-0.89%	3.95%	1.81%	-0.56%	1.84%	3.86%	1.54%	3.63%	4.59%
CS(=O)(=O)CCNCc1ccc(-c2ccc3ncnc(Nc4ccc(OCc5ccccc5)c(Br)c4)c3c2)o1	-1.41%	1.16%	0.22%	2.67%	1.45%	3.29%	3.35%	2.94%	1.46%	1.41%	-0.88%	-0.46%	0.63%	-1.34%	2.21%	1.54%	2.06%	-1.35%	-0.82%	2.7%
CN(C)CCCNc1nccc(-c2c(-c3ccc(F)cc3)nn3cc(C(F)(F)F)ccc23)n1	2.42%	1.95%	2.09%	2.67%	1.75%	1.92%	0.78%	1.32%	1.37%	0.22%	2.79%	-1.31%	7.22%	1.29%	4.81%	0.82%	4.17%	1.56%	1.39%	3.05%
O=C(Nc1n[nH]c2nc(-c3ccc(O)cc3)c(Br)cc12)C1CC1	59.7%	3.83%	12.1%	6.54%	24.8%	5.88%	16.7%	5.78%	20.1%	4.36%	12.1%	8.05%	30.2%	25.8%	66.8%	33.5%	70.2%	3.09%	14.4%	4.24%
CCc1cccc(CC)c1/C=C/c1cncc(C(=O)NC)c1	1.72%	2.19%	-0.86%	3.62%	-2.52%	0.54%	0.72%	1.05%	1.48%	0.22%	2.36%	1.6%	6.57%	1.79%	0.96%	0.46%	0.3%	0.62%	1.99%	3.18%
